Measured values from the supplement of paper PMC11732987, “Enantioselective OTUD7B fragment discovery through chemoproteomics screening and high-throughput optimisation” (Communications Chemistry, 2025).

Key:
Test in all cases: log2 ratio of Biotin-Ahx-Ub-VS probe labelling (fragment/DMSO); higher = less target engagement (more negative = stronger competition), active = hit call of the paper (q ≤ 0.05, log2 ratio ≤ -1)
Details in all cases: compound concentration: 200 uM; treatment time: 3 h
USP34 = USP34 (UniProt Q70CQ2)
USP34, sequence (Q70CQ2 whole entry, the tested form may be a part): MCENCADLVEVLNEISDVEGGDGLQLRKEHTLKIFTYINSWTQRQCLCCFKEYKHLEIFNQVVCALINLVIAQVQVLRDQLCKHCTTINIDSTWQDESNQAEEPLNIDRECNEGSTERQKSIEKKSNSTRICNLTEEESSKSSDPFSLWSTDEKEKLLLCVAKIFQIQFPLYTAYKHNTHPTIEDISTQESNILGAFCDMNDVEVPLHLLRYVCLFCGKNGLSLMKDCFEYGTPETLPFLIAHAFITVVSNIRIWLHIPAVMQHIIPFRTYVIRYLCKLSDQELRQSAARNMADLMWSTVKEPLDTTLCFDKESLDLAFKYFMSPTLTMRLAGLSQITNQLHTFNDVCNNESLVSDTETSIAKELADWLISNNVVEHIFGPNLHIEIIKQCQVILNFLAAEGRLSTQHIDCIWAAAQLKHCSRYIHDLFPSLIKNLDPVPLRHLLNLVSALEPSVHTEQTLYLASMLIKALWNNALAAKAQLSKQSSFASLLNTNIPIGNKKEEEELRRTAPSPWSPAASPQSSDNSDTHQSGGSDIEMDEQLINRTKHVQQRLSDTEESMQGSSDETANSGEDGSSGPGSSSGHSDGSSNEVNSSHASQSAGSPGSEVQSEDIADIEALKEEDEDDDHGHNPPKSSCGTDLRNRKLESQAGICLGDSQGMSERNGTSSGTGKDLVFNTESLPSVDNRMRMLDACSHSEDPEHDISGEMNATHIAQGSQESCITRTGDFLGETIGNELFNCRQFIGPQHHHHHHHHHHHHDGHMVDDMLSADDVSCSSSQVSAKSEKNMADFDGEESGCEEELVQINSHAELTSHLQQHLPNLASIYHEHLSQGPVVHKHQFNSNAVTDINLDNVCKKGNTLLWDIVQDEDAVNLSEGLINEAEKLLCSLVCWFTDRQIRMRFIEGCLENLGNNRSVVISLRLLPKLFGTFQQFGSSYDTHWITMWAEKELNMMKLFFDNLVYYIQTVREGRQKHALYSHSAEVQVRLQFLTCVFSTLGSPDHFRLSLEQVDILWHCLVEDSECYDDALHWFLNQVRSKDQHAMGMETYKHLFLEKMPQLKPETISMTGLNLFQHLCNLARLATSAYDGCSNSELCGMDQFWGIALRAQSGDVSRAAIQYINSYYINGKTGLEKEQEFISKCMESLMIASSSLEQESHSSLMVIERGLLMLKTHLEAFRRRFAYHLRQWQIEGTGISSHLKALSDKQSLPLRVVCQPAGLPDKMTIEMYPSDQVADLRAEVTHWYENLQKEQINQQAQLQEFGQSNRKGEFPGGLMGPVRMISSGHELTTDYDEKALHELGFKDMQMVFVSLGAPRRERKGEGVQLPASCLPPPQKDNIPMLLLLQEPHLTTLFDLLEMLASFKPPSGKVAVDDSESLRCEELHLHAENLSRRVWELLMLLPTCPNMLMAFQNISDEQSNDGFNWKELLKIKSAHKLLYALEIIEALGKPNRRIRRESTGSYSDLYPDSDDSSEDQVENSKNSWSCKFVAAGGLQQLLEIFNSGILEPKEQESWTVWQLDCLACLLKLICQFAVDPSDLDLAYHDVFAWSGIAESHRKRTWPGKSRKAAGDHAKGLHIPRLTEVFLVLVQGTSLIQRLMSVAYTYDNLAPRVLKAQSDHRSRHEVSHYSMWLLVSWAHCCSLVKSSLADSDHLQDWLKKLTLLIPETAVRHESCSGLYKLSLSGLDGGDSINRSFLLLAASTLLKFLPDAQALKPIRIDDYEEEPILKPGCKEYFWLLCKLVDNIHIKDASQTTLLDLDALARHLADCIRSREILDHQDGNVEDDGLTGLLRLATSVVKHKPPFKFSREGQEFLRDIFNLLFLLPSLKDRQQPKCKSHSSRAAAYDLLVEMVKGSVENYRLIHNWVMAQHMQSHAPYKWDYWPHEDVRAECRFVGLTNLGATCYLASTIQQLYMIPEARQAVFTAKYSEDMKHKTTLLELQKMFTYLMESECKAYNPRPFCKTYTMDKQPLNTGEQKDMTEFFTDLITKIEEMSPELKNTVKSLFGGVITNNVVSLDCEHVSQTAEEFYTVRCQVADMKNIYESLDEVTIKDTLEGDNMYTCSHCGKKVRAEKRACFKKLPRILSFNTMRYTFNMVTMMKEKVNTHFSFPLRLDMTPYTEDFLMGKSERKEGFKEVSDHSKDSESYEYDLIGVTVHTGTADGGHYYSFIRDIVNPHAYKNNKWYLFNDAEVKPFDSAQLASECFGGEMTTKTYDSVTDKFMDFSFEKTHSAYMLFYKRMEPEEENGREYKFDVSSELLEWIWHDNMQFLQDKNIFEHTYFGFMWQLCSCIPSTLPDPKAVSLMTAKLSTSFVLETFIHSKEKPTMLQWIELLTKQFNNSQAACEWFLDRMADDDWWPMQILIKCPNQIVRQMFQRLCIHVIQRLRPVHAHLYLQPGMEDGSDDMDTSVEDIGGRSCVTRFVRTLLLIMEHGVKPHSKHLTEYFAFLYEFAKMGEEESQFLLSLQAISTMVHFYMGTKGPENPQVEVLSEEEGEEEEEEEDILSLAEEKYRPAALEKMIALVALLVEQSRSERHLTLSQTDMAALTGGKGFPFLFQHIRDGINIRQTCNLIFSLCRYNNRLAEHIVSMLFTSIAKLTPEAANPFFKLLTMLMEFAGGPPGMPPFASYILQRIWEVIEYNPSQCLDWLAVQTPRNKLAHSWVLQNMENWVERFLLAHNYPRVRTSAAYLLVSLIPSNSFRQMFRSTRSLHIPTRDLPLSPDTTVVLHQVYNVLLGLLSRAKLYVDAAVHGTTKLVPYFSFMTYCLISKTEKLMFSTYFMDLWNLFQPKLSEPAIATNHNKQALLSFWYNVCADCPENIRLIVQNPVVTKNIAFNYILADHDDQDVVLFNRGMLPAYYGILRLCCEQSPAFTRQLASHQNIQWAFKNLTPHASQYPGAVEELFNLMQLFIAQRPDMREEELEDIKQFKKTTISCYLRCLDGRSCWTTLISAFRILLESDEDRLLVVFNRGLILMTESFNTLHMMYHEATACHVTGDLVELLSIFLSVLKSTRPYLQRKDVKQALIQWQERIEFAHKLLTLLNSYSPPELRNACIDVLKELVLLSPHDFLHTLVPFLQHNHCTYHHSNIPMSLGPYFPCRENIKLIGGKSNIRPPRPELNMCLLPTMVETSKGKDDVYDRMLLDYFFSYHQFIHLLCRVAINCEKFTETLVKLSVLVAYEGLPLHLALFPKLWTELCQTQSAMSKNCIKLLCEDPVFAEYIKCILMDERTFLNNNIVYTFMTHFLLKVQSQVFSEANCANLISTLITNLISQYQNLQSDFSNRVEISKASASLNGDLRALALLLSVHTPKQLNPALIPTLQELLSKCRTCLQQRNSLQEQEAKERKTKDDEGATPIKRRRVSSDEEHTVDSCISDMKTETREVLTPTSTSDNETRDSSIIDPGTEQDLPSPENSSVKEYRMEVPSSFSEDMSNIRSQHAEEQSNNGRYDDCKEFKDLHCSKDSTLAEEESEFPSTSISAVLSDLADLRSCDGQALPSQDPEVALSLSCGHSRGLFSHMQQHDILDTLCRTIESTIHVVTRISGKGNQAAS
Procedure, shortened: (§1)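 Using Biotin-Ahx-Ub-VS at 0.5 µM final for 1 h, DUBs were labelled in HEK293T lysate (495 µg per sample) that had first been treated in triplicate with fragment at 200 µM or vehicle for 3 h. NeutrAvidin enrichment, LysC and trypsin digestion and diaPASEF LC-MS/MS followed. Spectronaut label-free quantities were global-median-normalised. Values are average log2 fragment/vehicle ratios by unpaired t-test, using proteins with ≥2 unique peptides.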

USP36 = target: T1, USP36 (UniProt Q9P275)
T1 sequence (whole entry): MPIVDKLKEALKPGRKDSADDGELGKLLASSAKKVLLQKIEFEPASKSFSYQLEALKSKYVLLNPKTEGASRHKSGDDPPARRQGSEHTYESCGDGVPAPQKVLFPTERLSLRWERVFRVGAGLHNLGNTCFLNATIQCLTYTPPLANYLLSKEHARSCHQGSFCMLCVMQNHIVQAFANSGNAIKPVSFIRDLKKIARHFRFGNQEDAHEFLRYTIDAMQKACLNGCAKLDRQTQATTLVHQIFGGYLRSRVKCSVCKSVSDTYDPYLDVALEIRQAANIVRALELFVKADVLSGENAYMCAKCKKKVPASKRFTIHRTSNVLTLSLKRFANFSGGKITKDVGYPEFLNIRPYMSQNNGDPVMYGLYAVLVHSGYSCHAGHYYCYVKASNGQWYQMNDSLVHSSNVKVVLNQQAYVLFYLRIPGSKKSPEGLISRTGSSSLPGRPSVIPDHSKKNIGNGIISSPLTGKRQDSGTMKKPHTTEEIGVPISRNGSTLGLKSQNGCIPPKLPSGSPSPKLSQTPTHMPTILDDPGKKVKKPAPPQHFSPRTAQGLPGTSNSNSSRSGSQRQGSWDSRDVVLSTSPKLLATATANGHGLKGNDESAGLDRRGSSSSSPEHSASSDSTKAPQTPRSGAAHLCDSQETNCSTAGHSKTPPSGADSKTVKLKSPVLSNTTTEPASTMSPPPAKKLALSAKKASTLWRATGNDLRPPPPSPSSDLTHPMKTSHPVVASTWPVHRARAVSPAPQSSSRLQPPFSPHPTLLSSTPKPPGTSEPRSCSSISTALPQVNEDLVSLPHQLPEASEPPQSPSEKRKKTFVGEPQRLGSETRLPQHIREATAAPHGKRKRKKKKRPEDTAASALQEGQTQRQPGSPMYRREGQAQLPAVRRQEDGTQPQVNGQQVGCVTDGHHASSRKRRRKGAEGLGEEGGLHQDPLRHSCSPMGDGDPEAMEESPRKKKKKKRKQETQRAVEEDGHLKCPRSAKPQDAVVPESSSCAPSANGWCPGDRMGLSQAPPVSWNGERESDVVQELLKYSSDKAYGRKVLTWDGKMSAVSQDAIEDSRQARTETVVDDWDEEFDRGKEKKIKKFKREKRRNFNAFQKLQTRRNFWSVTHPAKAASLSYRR
Procedure, shortened: as §1

USP38 = target: T2, USP38 (UniProt Q8NB14)
T2 sequence (whole entry): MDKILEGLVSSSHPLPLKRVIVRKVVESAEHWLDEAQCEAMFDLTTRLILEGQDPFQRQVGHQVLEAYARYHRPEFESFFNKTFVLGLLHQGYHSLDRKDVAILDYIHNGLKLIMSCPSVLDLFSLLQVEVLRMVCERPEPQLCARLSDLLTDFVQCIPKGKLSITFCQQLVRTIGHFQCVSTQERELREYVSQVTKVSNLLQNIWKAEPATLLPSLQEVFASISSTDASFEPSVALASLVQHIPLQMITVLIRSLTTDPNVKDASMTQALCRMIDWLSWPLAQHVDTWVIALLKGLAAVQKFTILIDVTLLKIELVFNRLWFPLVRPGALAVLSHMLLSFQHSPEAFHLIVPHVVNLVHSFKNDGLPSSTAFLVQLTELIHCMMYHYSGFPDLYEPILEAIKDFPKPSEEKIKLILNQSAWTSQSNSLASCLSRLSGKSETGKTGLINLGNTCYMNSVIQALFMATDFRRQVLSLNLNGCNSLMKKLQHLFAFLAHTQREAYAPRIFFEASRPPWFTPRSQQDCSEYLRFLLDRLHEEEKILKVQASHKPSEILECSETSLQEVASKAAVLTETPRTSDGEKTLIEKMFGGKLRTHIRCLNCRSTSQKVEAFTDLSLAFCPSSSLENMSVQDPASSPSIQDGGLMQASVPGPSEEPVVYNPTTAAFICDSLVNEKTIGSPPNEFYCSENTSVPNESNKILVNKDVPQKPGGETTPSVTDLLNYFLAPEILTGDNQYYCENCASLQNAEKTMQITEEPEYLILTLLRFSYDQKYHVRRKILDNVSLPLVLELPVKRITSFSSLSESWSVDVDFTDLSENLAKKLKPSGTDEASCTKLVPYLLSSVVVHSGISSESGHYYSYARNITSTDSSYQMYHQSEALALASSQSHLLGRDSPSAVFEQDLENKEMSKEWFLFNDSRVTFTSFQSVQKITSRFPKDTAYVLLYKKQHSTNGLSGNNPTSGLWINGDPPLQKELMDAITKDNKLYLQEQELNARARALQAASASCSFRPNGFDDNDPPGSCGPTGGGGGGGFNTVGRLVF
Procedure, shortened: as §1

USP39 = target: T3, USP39 (UniProt Q53GS9)
T3 sequence (whole entry): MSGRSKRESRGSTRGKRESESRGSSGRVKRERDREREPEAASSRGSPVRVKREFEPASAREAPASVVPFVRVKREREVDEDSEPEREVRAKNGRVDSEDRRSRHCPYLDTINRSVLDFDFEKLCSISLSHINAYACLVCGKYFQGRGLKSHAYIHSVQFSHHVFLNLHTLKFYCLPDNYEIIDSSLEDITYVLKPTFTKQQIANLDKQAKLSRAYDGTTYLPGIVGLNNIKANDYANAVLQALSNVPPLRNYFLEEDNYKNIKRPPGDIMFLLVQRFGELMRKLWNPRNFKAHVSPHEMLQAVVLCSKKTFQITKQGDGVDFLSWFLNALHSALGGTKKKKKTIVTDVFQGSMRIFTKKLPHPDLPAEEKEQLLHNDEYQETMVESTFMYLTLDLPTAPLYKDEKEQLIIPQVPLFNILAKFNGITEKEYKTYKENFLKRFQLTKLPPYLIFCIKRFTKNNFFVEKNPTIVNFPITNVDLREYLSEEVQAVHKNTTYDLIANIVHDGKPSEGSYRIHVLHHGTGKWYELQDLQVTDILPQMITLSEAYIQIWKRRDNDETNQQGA
Procedure, shortened: as §1

USP4 = target: T4, USP4 (UniProt Q13107)
T4 sequence (whole entry): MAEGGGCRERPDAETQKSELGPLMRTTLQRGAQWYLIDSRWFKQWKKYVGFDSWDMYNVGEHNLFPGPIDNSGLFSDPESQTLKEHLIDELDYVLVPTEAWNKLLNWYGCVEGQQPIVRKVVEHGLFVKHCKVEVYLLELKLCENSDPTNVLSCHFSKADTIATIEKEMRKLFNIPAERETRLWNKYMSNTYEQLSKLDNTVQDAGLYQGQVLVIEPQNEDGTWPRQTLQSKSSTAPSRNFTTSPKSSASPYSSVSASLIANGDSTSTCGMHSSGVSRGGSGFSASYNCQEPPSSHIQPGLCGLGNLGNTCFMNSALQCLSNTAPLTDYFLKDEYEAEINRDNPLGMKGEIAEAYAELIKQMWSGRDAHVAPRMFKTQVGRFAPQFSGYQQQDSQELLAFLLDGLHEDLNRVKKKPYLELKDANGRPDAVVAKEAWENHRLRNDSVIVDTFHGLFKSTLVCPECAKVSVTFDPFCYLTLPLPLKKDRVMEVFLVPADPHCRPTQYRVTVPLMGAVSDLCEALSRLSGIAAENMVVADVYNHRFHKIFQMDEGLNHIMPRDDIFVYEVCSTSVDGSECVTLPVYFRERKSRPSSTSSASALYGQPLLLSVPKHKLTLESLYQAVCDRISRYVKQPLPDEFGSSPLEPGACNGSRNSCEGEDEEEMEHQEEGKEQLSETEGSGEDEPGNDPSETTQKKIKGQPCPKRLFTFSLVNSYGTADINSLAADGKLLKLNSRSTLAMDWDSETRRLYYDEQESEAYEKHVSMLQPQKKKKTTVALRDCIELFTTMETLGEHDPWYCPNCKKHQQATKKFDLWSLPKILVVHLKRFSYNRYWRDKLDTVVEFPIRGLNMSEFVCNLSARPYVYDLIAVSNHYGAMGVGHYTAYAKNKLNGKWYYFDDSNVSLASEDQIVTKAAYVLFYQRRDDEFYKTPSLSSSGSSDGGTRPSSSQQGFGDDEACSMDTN
Procedure, shortened: as §1

Measured: log2 ratio of Biotin-Ahx-Ub-VS probe labelling

CC(=O)C1CCCCN1C(=O)CCl (stereo not given)
inactive: USP34 -0.216 | USP36 -0.0205 | USP38 -0.0979 | USP39 -0.37 | USP4 -0.0834
